Measurements: ChEMBL document CHEMBL3433997, “St. Jude Leishmania screening dataset” (2016)

Assays:
Assay type in all cases: functional
[1] = molecular target: Solute carrier family 2, facilitated glucose transporter member 1 (Homo sapiens) (UniProt P11166); assay: ST_JUDE_LEISH: Cytotoxicity at 2uM final concentration against transgenic Leishmania Mexicana promastigotes LmGLUT1 that are glucose transport deficient and complemented with the human glucose transporter GLUT1. Activity is measured by DNA content using SYBR green in vitro
Sequence of Solute carrier family 2, facilitated glucose transporter member 1 (Homo sapiens) (P11166 whole entry): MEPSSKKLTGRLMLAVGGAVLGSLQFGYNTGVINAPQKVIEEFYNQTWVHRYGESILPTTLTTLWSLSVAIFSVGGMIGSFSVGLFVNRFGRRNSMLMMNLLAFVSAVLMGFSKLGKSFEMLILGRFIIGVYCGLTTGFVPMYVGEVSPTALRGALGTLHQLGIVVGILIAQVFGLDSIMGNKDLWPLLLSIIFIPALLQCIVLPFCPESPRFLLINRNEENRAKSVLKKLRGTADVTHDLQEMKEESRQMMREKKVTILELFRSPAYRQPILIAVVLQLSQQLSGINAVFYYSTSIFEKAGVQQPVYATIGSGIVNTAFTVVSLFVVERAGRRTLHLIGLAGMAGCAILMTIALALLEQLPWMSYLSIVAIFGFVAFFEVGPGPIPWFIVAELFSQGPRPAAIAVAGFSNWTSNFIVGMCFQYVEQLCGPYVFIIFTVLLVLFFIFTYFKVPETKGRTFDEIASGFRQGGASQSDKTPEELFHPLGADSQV

[2] = molecular target: Hexose transporter 1 (Plasmodium falciparum) (UniProt O97467); assay: ST_JUDE_LEISH: Cytotoxicity at 2uM final concentration against transgenic Leishmania Mexicana promastigotes LmPfHT that are glucose transport deficient and complemented with the Plasmodium falciparum hexose transporter. Activity is measured by DNA content using SYBR green in vitro
[3] = molecular target: Glucose transporter (Leishmania mexicana) (UniProt O61059); assay: ST_JUDE_LEISH: Cytotoxicity at 2uM final concentration against transgenic Leishmania Mexicana promastigotes LmGT2 that are glucose transport deficient and complemented with the L. Mexicana glucose transporter 2. Activity is measured by DNA content using SYBR green in vitro

SMILES | inhibition [1] | inhibition [2] | inhibition [3]
COc1ccc2nccc([C@@H](O)CN3CCC(NC(=O)C(c4cc5ccccc5o4)N4CCN(c5ccccc5)CC4)CC3)c2c1 (stereo partly drawn) | 5.51% | 2.83% | 2.54%
CC(=O)NCCNCc1cccc(C(=O)NCc2cccc(C(F)(F)F)c2)c1 | 3.26% | 5.92% | 4.88%
Cc1cc(N[C@@H](Cc2ccccc2)C(=O)NCCc2ccccc2)nc(NCCOc2ccccc2)n1 | 5.12% | 5.84% | 2.55%
N=C1NC(=N)N(OCCCCCCON2C(=N)NC(=N)NC2C=Cc2ccccc2)C(C=Cc2ccccc2)N1 (stereo not drawn) | 1.73% | 2.16% | 10.7%
CC(C)C[C@H](NC(=O)c1cc2ccccc2s1)C(=O)N[C@H]1CCN(Cc2ccc(I)c(OCCN3CCCC3)c2)C1 | -0.35% | -1.55% | -0.29%
O=C(Nc1cccc(-c2ccc(CN3CCCC3)cc2)c1)c1ccc(Cl)cc1 | 3.03% | 1.53% | 1.42%
O=S(=O)(c1ccc(Oc2ccccc2)cc1)N(CCC(O)(C(F)(F)F)C(F)(F)F)Cc1cccc(O)c1 | -1.44% | -3.19% | -4.58%
CN1CCCN(Cc2ccc(-c3cccc(NC(=O)c4cccc(C#N)c4)c3)cc2)CC1 | 8.55% | 4.85% | 5.62%
Cc1cc(-c2c[nH]c3ncc(-c4cccc5ncccc45)cc23)ccc1C(=O)O | 0.89% | 0.55% | 0.66%
Cc1cc(N2CCCC2)nc(Nc2ccc(NC(=O)Cc3ccccc3)cc2)n1 | 88.4% | 95.2% | 72.3%
Cc1ccc(-c2ccn(Cc3cccc(OCc4ccccc4)c3)n2)cn1.Cc1ccc(-c2ccnn2Cc2cccc(OCc3ccccc3)c2)cn1 | 2.15% | 1.4% | -0.57%
CC(C)CCNC(=N)c1ccc(OCCCCCOc2ccc(C(=N)NCCC(C)C)cc2)cc1 | 12.4% | 12.5% | 8.15%
CCCC(C)NC(=O)C(N)Cc1cccc(I)c1 (stereo not drawn) | 1.78% | -1% | 1.85%
Cc1[nH]cnc1CSCCN/C(=N\C#N)NCCCCCCCCN/C(=N/C#N)NCCSCc1nc[nH]c1C | 2.45% | 2.15% | 2.98%
CC(C)C(NC(=O)c1c(F)cccc1F)C(=O)Nc1ccc(Cc2nc3ccccc3s2)cc1 (stereo not drawn) | -1.47% | 2.55% | 1.42%
O=S(=O)(c1ccc(NC(S)=NN=Cc2ccccn2)cc1)N1CCCCC1 | 3.4% | 6.75% | 5.11%

SMILES | inhibition [1] | inhibition [2] | inhibition [3]
CSC1=NC(C)(C)CC2(CC(c3cccc(C)c3)c3cc(Cl)c(O)cc3O2)N1 (stereo not drawn) | 0.95% | 1% | 0.47%
CC(Cc1ccc(C(=O)N2CCN(C(=O)c3ccc(CC(C)NCCc4cccc(Cl)c4)cc3)CC2)cc1)NCCc1cccc(Cl)c1 (stereo not drawn) | 6.51% | 3.6% | 5.54%
O=C(N[C@@H](Cc1ccccc1)CN1CCC(Oc2ccc(F)cc2)CC1)c1ccc(OCCCN2CCCCC2)cc1 | 30.5% | 10.5% | 13.4%
CCCC(C)Nc1nc(C)cc(N[C@@H](Cc2ccccc2)C(=O)NCc2cccc(F)c2)n1 (stereo partly drawn) | 4.14% | 4.96% | 2.68%
COc1c(CN2CCOCC2)cccc1-c1cc2c(-c3ccc(C(=O)O)c(C(C)C)c3)ccnc2[nH]1 | 4.23% | 3.17% | 3.15%
CS(=O)(=O)Nc1ccc2[nH]cc(C3CCN(CC(O)C4CCN(C(=O)/C=C/c5ccc(Cl)c(Cl)c5)CC4)CC3)c2c1 (stereo not drawn) | 4.85% | 2.94% | 3.3%
COc1ccc2ccccc2c1CNCCCCCCNCc1c(OC)ccc2ccccc12 | 1.14% | -0.97% | -3.28%
O=C(NCC1CCC(CNCCCc2ccccc2)CC1)c1cc(Cl)cc(Cl)c1 (stereo not drawn) | 1.46% | 0.53% | 1.72%
Clc1ccc2c(NN=Cc3cccnc3)ccnc2c1 | 6.14% | 0.59% | 5.48%
COc1ccc2nccc([C@@H](O)CN3CCC(NCc4cc5c(F)ccc(F)c5[nH]4)CC3)c2n1 | 87.9% | 86.8% | 87.2%
O=C(NC1CC1)c1ccc(Cn2c(SCc3cccc(Cl)c3)nc3ccccc3c2=O)cc1 | 0.42% | -0.54% | -1.07%
CCN(CC(C)O)C(=O)c1ccc(-c2cccc(-c3nc4cccc(C)c4[nH]3)c2)cc1 (stereo not drawn) | 0.34% | 1.63% | 0.11%
O=C(Nc1ccc(Cl)cc1)NC1CCN(CCCCCNC(=O)C2CC2c2ccc(Cl)c(Cl)c2)CC1 (stereo not drawn) | 9.93% | 9.43% | 7.34%
COCCCNc1sc(S(=O)(=O)c2ccccc2)nc1S(=O)(=O)c1ccc(C)cc1 | -0.53% | -2.3% | 1.51%
O=C(NC1CCN(Cc2ccccc2)CC1)c1ccc(-c2nc3cc(Cl)c(F)cc3[nH]2)s1 | 3.32% | 3.3% | 4.27%
